Test systems include SK-MEL-2 melanoma; EKVX NSCLC; SN12C renal; UO-31 renal; TK-10 renal; ACHN renal; CAKI-1 renal; A498 renal; CCRF-CEM leukemia; MOLT-4 leukemia.
Common to all, as to assay: NCI-60 one-dose screen, 48 h (100 = growth as untreated, 0 = no growth, -100 = all killed)
Common to all, as to conditions: 10 µM unless noted

Molecules are shown by their SMILES. Compounds without any hit were thinned out: in the full panel of roughly 83,000, 20% have a hit.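 Assay: single dose, 48 h. Readout: percent growth (0 = no net growth; negative = cell death). Active: <10.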 Unmarked numbers belong to inactive results. Active and inactive are the calls of the source.

In the case of `CC(=O)Nc1ccc(-n2cnc3ccc(-c4ccc(O)cc4)cc32)cc1`, the growth with SK-MEL-2 melanoma was 50.7%; in the experiment on EKVX NSCLC, 54.8%; with SN12C renal, 29.3%; with UO-31 renal it was 46.2%; in the experiment with TK-10 renal, 89.9%; in the experiment with ACHN renal, 24.7%. Moreover, the growth in the experiment on CAKI-1 renal was 29.9%; in the experiment with A498 renal, 92.8%; in the experiment with CCRF-CEM leukemia, 30.2%; with MOLT-4 leukemia it was 11.3%.
On to `COc1cc2oc(-c3cccc(C(=O)Nc4ccc(Cl)cc4)c3)cc(=O)c2c(OCCNC(=O)[C@@H](N)CCC(=O)O)c1OC`, for which the growth in the experiment on SK-MEL-2 melanoma is 104%; in the experiment with EKVX NSCLC, 70.8%; in the experiment on SN12C renal it was 61.6%; with UO-31 renal, 80.1%; in the experiment on TK-10 renal, 114%; with ACHN renal, 92.5%. The growth with CAKI-1 renal was 68.9%; in the experiment on A498 renal, 157%; in the experiment with CCRF-CEM leukemia it was 75.6%; with MOLT-4 leukemia it was 36.6%.
Take `CCN(CC)C(=O)N/C(N)=N/c1nc2ccccc2s1`: the growth in the experiment with SK-MEL-2 melanoma is 65.5%; in the experiment with EKVX NSCLC, 15.3%; with SN12C renal, 50.1%; in the experiment on UO-31 renal it was 37.7%; in the experiment with TK-10 renal, 53.7%; with ACHN renal, 50.7%. Besides, the growth was 36.6% with CAKI-1 renal, 55.6% in the experiment with A498 renal, 41.9% with CCRF-CEM leukemia and -4.3% (active) in the experiment on MOLT-4 leukemia.
As to `Cn1cc(-c2cc3nc(-c4cn(C)c5ncccc45)cc(N)n3n2)c2ccccc21`, the growth is 15.2% in the experiment on SK-MEL-2 melanoma; 43.7% in the experiment on EKVX NSCLC; -38.2% (active) with SN12C renal; 8.84% (active) with UO-31 renal; 80.3% in the experiment on TK-10 renal; -73.3% (active) with ACHN renal. In addition, the growth is -23.2% (active) in the experiment on CAKI-1 renal, -2.42% (active) in the experiment with A498 renal, 0.438% (active) in the experiment with CCRF-CEM leukemia and -21.3% (active) in the experiment on MOLT-4 leukemia.
With `C/C(=N\N=C1/C(=O)Nc2ccccc21)c1ccc2c(c1)Nc1ccccc1S2`, the growth in the experiment on SK-MEL-2 melanoma was 80.5%; in the experiment with EKVX NSCLC, 43.7%; with SN12C renal it was 42.1%; with UO-31 renal it was 34.4%; in the experiment on TK-10 renal, 78.7%; with ACHN renal, 56.1%. Besides, the growth in the experiment on CAKI-1 renal is 49.4%; in the experiment on A498 renal, 28.2%; with CCRF-CEM leukemia, 45.8%; in the experiment on MOLT-4 leukemia it was 11.4%.
Consider `CC(=O)Nc1cccc(-c2nc3cc(-c4ccc(O)cc4)ccc3n2C)c1`, for which the growth in the experiment with SK-MEL-2 melanoma is 52.6%; with EKVX NSCLC it was 35.1%; with SN12C renal, 43.8%; in the experiment with UO-31 renal, 38.4%; in the experiment with TK-10 renal it was 59%; with ACHN renal it was 16%. Further, the growth with CAKI-1 renal was 38.5%; in the experiment with A498 renal, 86.8%; with CCRF-CEM leukemia, 28.3%; with MOLT-4 leukemia, 9.2% (active).
For the compound `COc1c(F)ccc(C(=O)Nc2ccc3nc(NC(=O)C4CCCN(S(=O)(=O)c5ccc(Cl)cc5)C4)sc3c2)c1F` (stereo not given), the growth with SK-MEL-2 melanoma was 88%; with EKVX NSCLC, 85.1%; in the experiment with SN12C renal, 82%; in the experiment on UO-31 renal, 62.9%; in the experiment with TK-10 renal, 103%; with ACHN renal, 86.7%. Besides, the growth was 68.9% in the experiment with CAKI-1 renal, 96.4% in the experiment on A498 renal, 85.5% in the experiment with CCRF-CEM leukemia and 38.8% in the experiment with MOLT-4 leukemia.
In the case of `COc1ccc(/C=C/c2nc3ccccc3c(=O)n2CC(=O)Nc2ccc(OC)cc2)cc1`, the growth in the experiment with SK-MEL-2 melanoma is 96%; with EKVX NSCLC, 114%; with SN12C renal, 57.3%; in the experiment on UO-31 renal, 46.9%; in the experiment with TK-10 renal it was 48.2%; in the experiment on ACHN renal, 14%. Further, the growth in the experiment with CAKI-1 renal was 47.3%; with A498 renal, 130%; with CCRF-CEM leukemia, 63.6%; with MOLT-4 leukemia it was 78.2%.
With `Cc1ccc(S(=O)(=O)c2nc(S(=O)(=O)c3ccc(C)cc3)c(N3CCN(C)CC3)s2)cc1`, the growth in the experiment on SK-MEL-2 melanoma was 49.4%; in the experiment with EKVX NSCLC, 63.4%; in the experiment with SN12C renal it was 46.3%; with UO-31 renal it was 69.5%; in the experiment with TK-10 renal it was 125%; in the experiment with ACHN renal, 71.6%. The growth was 60.9% with CAKI-1 renal, 83.5% in the experiment on A498 renal, 19.7% with CCRF-CEM leukemia and 30% with MOLT-4 leukemia.
Regarding `Nc1nc(-c2ccccc2)c(N=Nc2ccc(Cl)cc2[N+](=O)[O-])s1`, the growth in the experiment with SK-MEL-2 melanoma was 90.4%; in the experiment on EKVX NSCLC, 76.8%; in the experiment on SN12C renal, 96%; in the experiment on UO-31 renal it was 65.2%; in the experiment with TK-10 renal it was 169%; with ACHN renal, 101%. Also, the growth was 82.5% with CAKI-1 renal, 92% in the experiment on A498 renal, 101% in the experiment on CCRF-CEM leukemia and 100% with MOLT-4 leukemia.
Take `CCOC(=O)C(N=Nc1ccc(S(=O)(=O)N=C(N)N)cc1)C(C)=O` (stereo not given): the growth in the experiment on SK-MEL-2 melanoma is 119%; with EKVX NSCLC it was 111%; in the experiment with SN12C renal, 101%; in the experiment with UO-31 renal, 97.6%; in the experiment on TK-10 renal it was 88.6%; in the experiment on ACHN renal it was 98.2%. Also, the growth with CAKI-1 renal was 96.3%; in the experiment with A498 renal, 102%; with CCRF-CEM leukemia, 101%; with MOLT-4 leukemia, 110%.
As to `CC1CN(c2oc(-c3ccc([N+](=O)[O-])cc3)nc2C#N)CC(C)O1` (stereo not given), the growth in the experiment with SK-MEL-2 melanoma was 103%; with EKVX NSCLC it was 95.2%; in the experiment on SN12C renal, 91.5%; in the experiment on UO-31 renal, 81.7%; with TK-10 renal, 109%; in the experiment on ACHN renal, 108%. Besides, the growth in the experiment with CAKI-1 renal was 98.2%; with A498 renal it was 97.2%; with CCRF-CEM leukemia it was 100%; in the experiment with MOLT-4 leukemia, 99.8%.
Turning to `O=C(COc1ccc(NC(=O)Nc2ccc(Cl)c(Cl)c2)cc1)N=Nc1c(O)[nH]c2ccc(Br)cc12`, the growth in the experiment with SK-MEL-2 melanoma is -71.6% (active); in the experiment with EKVX NSCLC, 4.88% (active); in the experiment with SN12C renal, -20.9% (active); with UO-31 renal, 51.1%; with TK-10 renal, -0.92% (active); in the experiment with ACHN renal, 12.5%. The growth was 0.251% (active) in the experiment on CAKI-1 renal, -54.9% (active) with A498 renal, 9.52% (active) in the experiment on CCRF-CEM leukemia and -3.16% (active) in the experiment with MOLT-4 leukemia.

The record behind these values is PubChem BioAssay (NCI).
